From PubChem BioAssay AID1053127 (Broad Institute, 2014)
Entries with a potency or affinity are not part of this list.

Test: CTGF mRNA reduction under YAP1 overexpression, dose response, mechanism study for YAP1 pathway inhibitor project, DLD1 cells, RT-qPCR, cherry-pick (AID 1053127)
Settings: DLD1 YAP1-overexpressing, 24 h; series mostly up to 26 µM; CTGF fold change (delta-delta-Ct), lower = inhibition: at the top concentration;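 active = compounds whose fitted curve of lowered CTGF expression reaches half effect within a set concentration limit; inconclusive = flat moderate drop in CTGF, or unreliable curve fit; inactive = the rest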

CTGF fold change (delta-delta-Ct), lower = inhibition, inactive:
O=C(c1cccc(F)c1)N1CCCCN2[C@@H](CO)[C@H](c3ccc(C#CC4(O)CCCC4)cc3)[C@@H]2C1 0.713 unspecified
COc1cccc(C#Cc2ccc3c(c2)O[C@@H](CN(C)C(=O)CN2CCOCC2)[C@@H](C)CN([C@@H](C)CO)S3(=O)=O)c1 1.36 unspecified
COc1ccccc1S(=O)(=O)N1CC[C@@H]2[C@H]1c1cc(-c3cccc(C#N)c3)ccc1N(C)[C@H]2CO 0.771 unspecified [at 23.5 µM]
C[C@H]1CC=CC[C@@H](c2ccc(F)cc2)NC(=O)[C@H](Cc2ccccc2)N(C)C(=O)c2ccccc2O1 (mixture of isomers) 0.62 unspecified
CC(=O)N1CCCCN2[C@@H](CO)[C@H](c3ccc(-c4ccccc4)cc3)[C@@H]2C1 0.666 unspecified
CC(C)NC(=O)N[C@@H]1CC[C@H](CC(=O)NCCCN(C)C)O[C@@H]1CO 1.4 unspecified
COCC(=O)N1CC(=O)N2[C@H](CO)[C@@H](c3ccc(C#CC4CC4)cc3)[C@H]2C1 0.911 unspecified
C[C@H]1CN([C@@H](C)CO)C(=O)c2cc(C#Cc3ccccc3)cnc2O[C@H]1CN(C)C(=O)c1ccccc1 0.867 unspecified
C[C@@H]1CN([C@H](C)CO)C(=O)c2ccccc2-c2ccccc2CO[C@@H]1CN(C)Cc1ccccc1C(F)(F)F 0.88 unspecified
COc1ccccc1C#Cc1ccc([C@H]2[C@H](CO)N3CCCCN(C(=O)C4CCC4)C[C@@H]23)cc1 0.643 unspecified
NCC[C@H]1CC[C@@H](NC(=O)NC2CCCCC2)[C@H](CO)O1 1.29 unspecified
O=C([C@H]1[C@H](CO)[C@H]2Cn3c(ccc(-c4ccc(F)cc4)c3=O)[C@H]2N1Cc1cocn1)N1CCCCC1 0.918 unspecified
CCS(=O)(=O)Nc1ccc2c(c1)C(=O)N(C)[C@H]1CC[C@H](CC(=O)N3CCN(C)CC3)O[C@H]1CO2 1.29 unspecified
COc1ccc2c3c(n(C)c2c1)[C@H](CO)N(S(C)(=O)=O)CC31CCN(C(=O)Nc2cccc(F)c2)CC1 1.04 unspecified
O=C(Nc1ccccc1)[C@@H]1[C@@H](CO)[C@@H]2Cn3c(cccc3=O)[C@H]1N2C(=O)c1ccc(F)cc1 0.808 unspecified
C[C@@H]1CN([C@@H](C)CO)C(=O)c2ccccc2-c2ccccc2CO[C@H]1CN(C)C(=O)Nc1ccc(-c2ccccc2)cc1 0.561 unspecified
CN1C(=O)c2cc(NS(=O)(=O)c3ccccc3F)ccc2OC[C@@H]2O[C@@H](CC(=O)NC3Cc4ccccc4C3)CC[C@@H]21 1.29 unspecified
O=C(c1cccc(F)c1)N1CCCCN2[C@H](CO)[C@H](c3ccc(C#CC4(O)CCCC4)cc3)[C@@H]2C1 0.87 unspecified
Cc1ccc(S(=O)(=O)Nc2ccc3c(c2)CC(=O)N([C@H](C)CO)C[C@@H](C)[C@@H](CN(C)S(=O)(=O)c2ccccc2)O3)cc1 0.863 unspecified
O=C(Nc1cccc(F)c1)N1CCCCN2[C@H](C1)[C@H](c1ccc(C#Cc3cccnc3)cc1)[C@@H]2CO 0.942 unspecified
C[C@@H]1CN([C@H](C)CO)S(=O)(=O)c2ccc(C#Cc3cccc(F)c3)cc2O[C@@H]1CN(C)S(=O)(=O)c1cn(C)cn1 0.498 unspecified
C[C@@H]1CN([C@H](C)CO)C(=O)c2ccccc2-c2ccccc2CO[C@@H]1CN(C)Cc1cccc2c1OCCCO2 0.917 unspecified
C[C@H](CO)N1C[C@H](C)[C@H](CN(C)Cc2ccc(Oc3ccccc3)cc2)OCc2ccccc2-c2ccccc2C1=O 1.45 unspecified [at 23.5 µM]
COc1ccc(NC(=O)N(C)C[C@H]2Oc3c(NC(=O)CCCCCC(=O)Nc4ccccc4N)cccc3C(=O)N([C@H](C)CO)C[C@@H]2C)cc1 1.07 unspecified [at 23.5 µM]
Cc1ccc(S(=O)(=O)N2CC[C@H]3[C@H](CO)Nc4ccc(-c5cccc(C(=O)N(C)C)c5)cc4[C@H]32)cc1 1.09 unspecified
O=C(Nc1ccc2c(c1)[C@H]1C[C@@H](CC(=O)N3CCc4ccccc4C3)O[C@@H](CO)[C@H]1O2)c1ccc2c(c1)OCO2 0.836 unspecified
Cc1cccc(-c2ccc([C@@H]3[C@@H](CO)N4CCCCN(S(=O)(=O)c5ccccc5F)C[C@@H]34)cc2)c1 0.962 unspecified
CCCNC(=O)N1[C@H](C#N)[C@@H](c2ccc(C#Cc3cccc(F)c3)cc2)[C@@H]1CO 3.14 unspecified
